Screens from PubChem.
Pf growth 48h: P. falciparum growth inhibition at 48 hours (one generation); P. falciparum luciferase growth in erythrocytes, 48 h; Potency, µM (titrated, usually from 28.7 µM), inactives show top-dose activity change, negative = inhibition, actives largely listed as inhibitors; actives 5.9% (n = 310,000); AID 504832; active means well fitted inhibition curve with a large enough effect; inconclusive means small, poorly fitted or top-dose-only effect, or another doubt; inactive means no such curve, though single readings can be large or run the other way; further: potency means the concentration at half of the fitted maximal effect; on the % scale 0 is the no-effect control and ±100 the full control effect
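Growth was read as firefly luciferase luminescence after a 48 h, 37 C, 5% CO2 exposure of compounds to reporter-bearing P. falciparum cultures (0.1% parasitemia, 2% hematocrit final) in Albumax-supplemented RPMI 1640.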
Shiga inhibitor: blocks Shiga toxin action in Vero cells; Vero cells, Shiga toxin protein synthesis inhibition reporter; inhibition, % at 38.7 µM; actives 9.2% (n = 290,000); AID 2315; in the data active means inhibition mostly above about 28%, no sharp cut-off; inactive means mostly below about 43%; further: 0% is about no effect
SARS PLP yeast: SARS-CoV PLP inhibition in yeast | actives 0.19% (n = 330,000) | S. cerevisiae expressing SARS-CoV PLpro, growth rescue | AID 485353 | Potency, µM (top dose mostly 32.9 µM), for the others: at the top dose activity, positive = growth rescue, actives largely listed as activators; further: potency means the concentration at half of the fitted maximal effect; 0% is about no effect; nearly all actives have a fitted effect of over 55% in size
NS1 inh: influenza NS1 inhibition; Potency, µM (highest dose often 46.1 µM), for the others: at the highest dose activity, positive = more growth; actives 0.4% (n = 270,000); further: potency means the concentration at half of the fitted maximal effect; actives are rising curves; nearly all actives have a fitted effect of over 50% in size
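In this qHTS, NS1 from influenza A is expressed in budding yeast, where it slows growth. Cells are switched from glucose to 2% galactose medium (pH 6.0, -URA), treated with compound, and growth recovery is read at OD600.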
Pf growth 96h: inhibits malaria parasite growth, 96 h. P. falciparum luciferase reporter growth, 96 h. Potency, µM (titrated, usually from 28.7 µM), for inactives: at the highest dose activity change, negative = inhibition, actives largely listed as inhibitors. actives 6.9% (n = 320,000). AID 504834; active means well fitted inhibition curve with a large enough effect; inconclusive means small, poorly fitted or top-dose-only effect, or another doubt; inactive means no such curve, though single readings can be large or run the other way; further: potency means the concentration at half of the fitted maximal effect; on the % scale 0 is the no-effect control and ±100 the full control effect
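96 h incubation, 37 C, 5% CO2, of luciferase-reporter P. falciparum-infected RBCs (2% hematocrit, 0.05% parasitemia final) with test compounds; endpoint luminescence.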
Cycloheximide cs: affects cycloheximide protein synthesis inhibition readout, counter-screen | max response, % | actives 12% (n = 300,000) | cell reporter, cycloheximide protein synthesis inhibition counterscreen; in the data active means max response mostly above about 13%, no sharp cut-off; inactive means mostly below about 14%; further: read at 38.3 µM for the half of the compounds with a filed dose; 0% is about no effect
* = called active by the depositor; i = inactive; u = inconclusive; x = no result shown; [ ] = another dose, or the depositor's remark. Shown are actives, neighbours in structure and some others; about 21% of the full set was active somewhere. Unless noted, the call rests on the fitted dose curve.

SMILES	Pf growth 48h	Shiga inhibitor	SARS PLP yeast	NS1 inh	Pf growth 96h	Cycloheximide cs
S=C(NNc1ccnc2cc(Cl)ccc12)Nc1ccc(Cl)cc1Cl	1.85µM*	0.7	-1.2%	-10.9%	0.738µM*	-2.7
O=C(COC(=O)c1cc(=O)[nH]c2ccccc12)NCc1ccc(Cl)cc1	u	x	-0.7%	x	u	x
C[C@H](c1ccccc1)n1nnc(COCc2ccccc2)c1C#CCOCc1ccccc1	u	-3.5	-2.7%	-12.1%	u	1.8
CCc1ccc(/C=N/NC(=O)c2cc(-c3ccccc3OC)nc3ccccc23)s1	x	-2.8	-3.4%	-4.5%	2.62µM*	1.7
CC(C)(C)C(=O)c1sc(Nc2ccccc2)nc1N	u	68.4*	-12.6%	-14.2%	0.9%	59.0*
CC(C)Nc1ccc(C(CC(N)=O)NC(=O)Cc2ccc(Cl)cc2)cc1[N+](=O)[O-] (stereo not given)	-17.8%	2.1	2.3%	-2.4%	-16.7%	1.4
COc1cc(C)nc(N2CCC(C(N)=O)CC2)n1	9.2%	-11.3	7.7%	0.2%	9.28µM*	-2.8
COc1cc(N)c(Cl)cc1C(=O)N[C@@H]1CCN(CCCOc2ccc(F)cc2)C[C@@H]1OC	x	-6.5	9.3%	x	x	5.0
COCC(=O)N1CCC(Oc2ccc(C(=O)NCCCC3CCCC3)cc2)CC1	-1.2%	39.6	-4.3%	-23.1%	7.38µM*	11.1
CNc1nc(C)c(C(=O)OCC(=O)OC)s1	-11.7%	42.1	12.5%	-2.4%	95.8%	28.7
O=S(=O)(c1ccc2c(c1)OCCO2)N1CCN(S(=O)(=O)c2ccc3c(c2)OCCO3)CC1	u	-3.8	0.8%	x	u	-5.9
CCc1cccc(NC2c3ccccc3C(=O)N2c2ccc(C)cn2)c1 (stereo not given)	x	89.7*	-6.5%	-72.2%	u	40.6
O=C(CSc1nnc(-c2ccncc2)n1-c1ccccc1)NC1CC1	9.0%	-12.3	-0.8%	9.3%	-5.7%	-0.2
CCNS(=O)(=O)c1ccc(C)c(-n2cnnn2)c1C	-4.8%	7.2	-4.5%	15.2%	u	-4.4
OCCCCNCc1cc(Br)ccc1OCc1ccccc1F	u	-3.8	0.9%	8.3%	27.1%	-0.2
O=[N+]([O-])c1cccc(Nc2nc(Cl)nc(Cl)n2)c1	49.1%	-6.2	0.9%	x	11.7µM*	3.0
Cc1ccc(-c2cnc3ccccc3n2)cc1C	126.3%	63.3*	-0.1%	-38.1%	u	28.4*
CCN1C(=O)[C@H]2[C@@H](c3ccc(-c4ccc(F)cc4)c(OC)c3)N3CCC[C@@]3(C(=O)OC)[C@H]2C1=O	7.38µM*	x	-0.9%	x	7.38µM*	x
CC(=O)c1c(C)n(-c2ccccc2Br)c2ccc(O)cc12	-13.7%	-17.2	-0.3%	0.0%	3.0%	-3.5
Cc1[nH]c(C)c(S(=O)(=O)NCc2ccc(F)cc2)c1C(=O)N1CCCCC1	-9.3%	-7.6	u	6.7%	u	-9.5
COc1ccc(Nc2ncnc3nc[nH]c23)cc1OC	13.9%	10.1	-1.9%	4.0%	-16.3%	1.2
COc1ccccc1NS(=O)(=O)c1ccc(/C=C/C(=O)O)cc1	15.7%	-6.0	0.5%	x	2.7%	10.5
Cc1ccc(S(=O)(=O)Nc2ccc(-n3cnnn3)cc2)cc1	5.7%	-2.9	0.5%	14.7%	11.7µM*	-1.3
O=C1CCc2ccc(NC(=O)C3CC3)cc2N1	-10.9%	-3.0	2.4%	x	5.5%	-2.1
N#Cc1ccc(NC(=O)Nc2ccc(Cl)cc2)cc1	u	60.6*	-40.8%	-44.0%	29.1%	38.2*
SMILES	Pf growth 48h	Shiga inhibitor	SARS PLP yeast	NS1 inh	Pf growth 96h	Cycloheximide cs
CC(C)C[C@@H](C(=O)NCc1ccco1)N1C(=O)N2CCc3c([nH]c4ccccc34)[C@@]2(C)C1=O	u	-3.1	-1.9%	-8.7%	u	-0.5
CCN(CC)S(=O)(=O)c1ccc(N2CCCC2)c(NC(=O)C2=NN(c3ccccc3)C(=O)CC2)c1	10.4µM*	x	-3.9%	x	14.7µM*	x
CC1CCCCN1C(=O)c1cc2nc(-c3ccccc3)cc(-c3ccccc3)n2n1 (stereo not given)	8.28µM*	-0.7	-37.5%	-13.7%	u	-0.6
COc1ccc(NC(=O)CN2C(=O)C(C)SC(C)C2=O)c(OC)c1 (stereo not given)	1.3%	-4.5	25.0%	13.6%	38.9%	7.2
Cc1ccc(C2C(C(=O)c3cccs3)=C(O)C(=O)N2c2ccc(S(N)(=O)=O)cc2)cc1 (stereo not given)	21.9%	40.4	6.2%	u	24.3%	24.5*
COc1ccc(-c2n[nH]c(C)c2-c2cnn(-c3ccccc3)c2)c(O)c1	-16.1%	6.9	-55.7%	-25.7%	i	-4.8
O=C1CN(CC(=O)N2CCOCC2)c2ccccc2O1	u	98.1*	-22.6%	x	44.7%	34.1*
COc1ccccc1CNC(=O)c1cc(-c2ccccc2)nn1Cc1cc(C)no1	u	x	4.1%	x	u	x
CCN(c1ccccc1)S(=O)(=O)c1cc(C(=O)NCc2ccco2)ccc1C	11.7µM*	x	-18.1%	x	13.1µM*	x
O=S(=O)(NC1CC(NS(=O)(=O)OCC(Cl)(Cl)Cl)C2CCCCC12)OCC(Cl)(Cl)Cl (stereo not given)	10.3%	-8.0	5.6%	16.0%	u	-1.5
O=S(=O)(NN1CCOCC1)c1ccc(Br)cc1	5.8%	-8.8	-2.6%	0.4%	1.2%	-3.2
CC(=O)NC(=S)Nc1ccc(-c2nc3ccc(C)cc3s2)cc1	112.0%	79.7*	2.3%	-3.0%	225.2%	27.4*
COc1cccc(NC(=O)C2COc3ccccc3O2)c1 (stereo not given)	81.7%	x	4.4%	-12.5%	u	59.7*
O=C(COC(=O)c1cc(S(=O)(=O)N2CCOCC2)ccc1F)c1ccccc1	x	x	1.8%	x	x	x
CC(Nc1ccnc2cc(Cl)ccc12)c1ccc(S(N)(=O)=O)cc1 (stereo not given)	1.85µM*	-14.5	15.0%	-0.8%	2.33µM*	5.7
COc1ccc(N=C2SC(CC(=O)Nc3ccccc3)C(=O)N2Cc2ccccn2)cc1 (stereo not given)	u	14.1	-2.5%	x	u	20.5
CN(C)C(=O)Nc1cccc(OC(=O)N(C)C)c1	-9.7%	11.9	-3.0%	-7.7%	x	-1.4
COc1ccccc1C(CNC(=O)c1oc2ccccc2c1C)N1CCCC1 (stereo not given)	u	x	2.0%	x	13.1µM*	x
COC(=O)c1sc(Nc2ccccc2)nc1C	154.0%	103.7*	u	-87.4%	-21.5%	35.3*
CC(=O)CCc1ccc(Oc2nc(-c3cccnc3)nc3ccccc23)cc1	u	-6.3	-0.3%	x	u	1.0
CCCCCn1c(N2CCOCC2)nc2c1c(=O)n(CC(N)=O)c(=O)n2C	u	17.7	2.1%	-1.3%	-10.5%	0.8
C[C@H](CO)N1C[C@H](C)[C@@H](CN(C)S(=O)(=O)c2ccccc2)Oc2c(NC(=O)C3CCCCC3)cccc2C1=O	x	x	-1.4%	x	x	x
COc1ccc(/C=N\NC(=O)c2ccccc2)cc1COc1ccc(F)cc1	u	198.0	4.5%	-40.3%	u	27.2*
Cc1ccc(-c2c(C(=O)N/N=C/c3c[nH]c4ccccc34)nnn2-c2nonc2N)cc1	u	4.5	-6.5%	5.1%	u	21.9*
